Compounds without any hit were thinned out: in the full panel of roughly 83,000, 20% have a hit.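 Cells were grown in 96-well plates and exposed to the test compound at a single concentration for 48 hours; results are reported as percent growth, with values below 10 considered active.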 Active and inactive are the calls of the source.
Key:
Assay in all cases: NCI-60 one-dose screen, 48 h (100 = growth as untreated, 0 = no growth, -100 = all killed)
Details in all cases: 10 µM unless noted
NCI-H23 lung = test system: NCI-H23 lung
NCI-H226 lung = test system: NCI-H226 lung
NCI-H322M lung = test system: NCI-H322M lung
HOP-62 NSCLC = test system: HOP-62 NSCLC
NCI-H460 lung = test system: NCI-H460 lung
HOP-92 NSCLC = test system: HOP-92 NSCLC
NCI-H522 lung = test system: NCI-H522 lung
A549/ATCC NSCLC = test system: A549/ATCC NSCLC
786-0 renal = test system: 786-0 renal
COLO 205 colon = test system: COLO 205 colon
DU-145 prostate = test system: DU-145 prostate
K-562 leukemia = test system: K-562 leukemia
MALME-3M melanoma = test system: MALME-3M melanoma
MDA-MB-231 breast = test system: MDA-MB-231 breast
RXF 393 renal = test system: RXF 393 renal
SF-268 CNS = test system: SF-268 CNS
SF-295 CNS = test system: SF-295 CNS
SF-539 CNS = test system: SF-539 CNS
UACC-257 melanoma = test system: UACC-257 melanoma
M14 melanoma = test system: M14 melanoma

Measured: growth

CCCNNC(=O)/C=C/c1ccc(CNCCc2c(C)[nH]c3ccccc23)cc1
active: HOP-62 NSCLC 3.81% [2.5 µM] | HOP-92 NSCLC -5.2% [2.5 µM] | COLO 205 colon -55.7% [2.5 µM] | RXF 393 renal -17.9% [2.5 µM] | UACC-257 melanoma -9.62% [2.5 µM]
inactive: NCI-H23 lung 38.6% [2.5 µM] | NCI-H226 lung 33.6% [2.5 µM] | NCI-H322M lung 15.9% [2.5 µM] | NCI-H460 lung 23.8% [2.5 µM] | NCI-H522 lung 19.7% [2.5 µM] | A549/ATCC NSCLC 14% [2.5 µM] | 786-0 renal 22.8% [2.5 µM] | DU-145 prostate 24.4% [2.5 µM] | K-562 leukemia 10.7% [2.5 µM] | MALME-3M melanoma 20% [2.5 µM] | MDA-MB-231 breast 35% [2.5 µM] | SF-268 CNS 32.1% [2.5 µM] | SF-295 CNS 18% [2.5 µM] | SF-539 CNS 31.1% [2.5 µM] | M14 melanoma 17.7% [2.5 µM]

COc1cc(-c2[nH]ncc2Nc2ccc(Cl)cc2)cc(OC)c1OC
inactive: NCI-H23 lung 55.5% | NCI-H226 lung 73.2% | NCI-H322M lung 64.2% | HOP-62 NSCLC 50.1% | NCI-H460 lung 73.6% | HOP-92 NSCLC 60% | NCI-H522 lung 51.5% | A549/ATCC NSCLC 67.6% | 786-0 renal 64.3% | COLO 205 colon 107% | DU-145 prostate 102% | K-562 leukemia 47.2% | MALME-3M melanoma 69.4% | MDA-MB-231 breast 62.6% | RXF 393 renal 89.4% | SF-268 CNS 84.5% | SF-295 CNS 42.7% | SF-539 CNS 70.1% | UACC-257 melanoma 64.6% | M14 melanoma 71.3%

COc1c(O)c(O)cc2c3c(oc12)CC(c1ccc2c(c1)OCO2)CC3=O (stereo not given)
inactive: NCI-H23 lung 69.4% | NCI-H226 lung 80% | NCI-H322M lung 73.2% | HOP-62 NSCLC 71.4% | NCI-H460 lung 25% | HOP-92 NSCLC 71.7% | NCI-H522 lung 54.2% | A549/ATCC NSCLC 60.7% | 786-0 renal 52.1% | COLO 205 colon 119% | DU-145 prostate 68.8% | K-562 leukemia 17.2% | MALME-3M melanoma 95.7% | MDA-MB-231 breast 70.5% | RXF 393 renal 105% | SF-268 CNS 53.9% | SF-295 CNS 101% | SF-539 CNS 67.6% | UACC-257 melanoma 55.3% | M14 melanoma 23.3%

Nc1nc(N)c2c(n1)NC(c1ccc(Cl)cc1)CC(c1cccc(Nc3ccncc3)c1)=N2 (stereo not given)
inactive: NCI-H23 lung 54.7% | NCI-H226 lung 95.3% | NCI-H322M lung 63.9% | HOP-62 NSCLC 75.5% | NCI-H460 lung 23.2% | HOP-92 NSCLC 48.5% | NCI-H522 lung 88.6% | A549/ATCC NSCLC 30.6% | 786-0 renal 41.9% | COLO 205 colon 50.5% | DU-145 prostate 70% | K-562 leukemia 27% | MALME-3M melanoma 57% | MDA-MB-231 breast 49.8% | RXF 393 renal 49.2% | SF-268 CNS 61.7% | SF-295 CNS 64.5% | SF-539 CNS 63.5% | UACC-257 melanoma 52.3% | M14 melanoma 35.4%

O=C(/C=C/C12c3ccccc3C(c3ccccc31)C1C(=O)NC(=O)C12)c1ccncc1 (stereo not given)
inactive: NCI-H23 lung 23.2% | NCI-H226 lung 78.9% | NCI-H322M lung 35.6% | NCI-H460 lung 24.9% | HOP-92 NSCLC 23.6% | NCI-H522 lung 28.5% | A549/ATCC NSCLC 86.1% | 786-0 renal 20.6% | COLO 205 colon 78.2% | DU-145 prostate 13% | MALME-3M melanoma 37.1% | MDA-MB-231 breast 15% | RXF 393 renal 13.4% | SF-268 CNS 10.2% | SF-295 CNS 28.4% | UACC-257 melanoma 32.3% | M14 melanoma 20.3%
active: HOP-62 NSCLC 4.78% | K-562 leukemia 6.6% | SF-539 CNS 5.79%

CCN(CC)CC#CCOC(=O)[C@]1(C)CCC[C@]2(C)c3ccc(C(C)C)cc3CC[C@@H]12
inactive: NCI-H23 lung 70.8% | NCI-H226 lung 82.5% | NCI-H322M lung 93.7% | HOP-62 NSCLC 96.2% | NCI-H460 lung 97.9% | HOP-92 NSCLC 76.7% | NCI-H522 lung 80.6% | A549/ATCC NSCLC 87.5% | 786-0 renal 81.2% | COLO 205 colon 80.2% | DU-145 prostate 91.9% | K-562 leukemia 63.4% | MALME-3M melanoma 77.2% | MDA-MB-231 breast 101% | RXF 393 renal 74.5% | SF-268 CNS 96.3% | SF-295 CNS 92.8% | SF-539 CNS 79.6% | UACC-257 melanoma 86.2% | M14 melanoma 87%

N=C(N)c1ccc(-c2ccc(-c3ccc(F)cc3)s2)nc1
inactive: NCI-H23 lung 81.8% | NCI-H226 lung 72.1% | NCI-H322M lung 66% | HOP-62 NSCLC 80.5% | HOP-92 NSCLC 69.8% | NCI-H522 lung 64% | A549/ATCC NSCLC 59.1% | 786-0 renal 88.7% | DU-145 prostate 81.5% | MALME-3M melanoma 89.5% | MDA-MB-231 breast 57.1% | RXF 393 renal 80.1% | SF-268 CNS 87.6% | SF-295 CNS 79.5% | SF-539 CNS 79.6% | UACC-257 melanoma 93% | M14 melanoma 76.1%
active: NCI-H460 lung -13.2% | COLO 205 colon -46.7% | K-562 leukemia 0.099%

COc1c(F)cc(-n2c(C(=O)N3CC(F)C3)cc3cccnc32)cc1F
inactive: NCI-H23 lung 94.1% | NCI-H226 lung 96.2% | NCI-H322M lung 95.1% | HOP-62 NSCLC 97.8% | NCI-H460 lung 106% | HOP-92 NSCLC 82.7% | NCI-H522 lung 91.2% | A549/ATCC NSCLC 113% | 786-0 renal 103% | COLO 205 colon 118% | DU-145 prostate 106% | K-562 leukemia 95.5% | MALME-3M melanoma 121% | MDA-MB-231 breast 96.5% | RXF 393 renal 107% | SF-268 CNS 94.9% | SF-295 CNS 102% | SF-539 CNS 98% | UACC-257 melanoma 102% | M14 melanoma 119%

Cc1ccc(C(=O)Nc2ccc(CN3CCN(C)CC3)c(C(F)(F)F)c2)cc1C#Cc1cnc(N)cc1C#N
active: NCI-H23 lung -40.7% | NCI-H226 lung 9.78% | HOP-62 NSCLC -69.7% | NCI-H460 lung -80.7% | HOP-92 NSCLC -39.8% | NCI-H522 lung -72.7% | A549/ATCC NSCLC -84.7% | 786-0 renal -73.8% | COLO 205 colon -64.9% | DU-145 prostate -53.1% | K-562 leukemia -41.5% | MALME-3M melanoma -79.2% | MDA-MB-231 breast -67% | RXF 393 renal -88.6% | SF-268 CNS -14.7% | SF-295 CNS -68.1% | SF-539 CNS -94.8% | UACC-257 melanoma -23.6% | M14 melanoma -80.8%
inactive: NCI-H322M lung 12.4%

COc1ccc(-c2nnc3n(C)c(=O)c4ccccc4n23)cc1O
active: K-562 leukemia 9.1% | RXF 393 renal -11.7% | SF-539 CNS -3.83% | M14 melanoma 3.13%
inactive: NCI-H23 lung 41.4% | NCI-H226 lung 76.8% | NCI-H322M lung 44.6% | HOP-62 NSCLC 20.3% | NCI-H460 lung 12% | HOP-92 NSCLC 67.3% | NCI-H522 lung 15.6% | A549/ATCC NSCLC 16.5% | 786-0 renal 30.8% | COLO 205 colon 16.6% | DU-145 prostate 27.1% | MALME-3M melanoma 70.8% | MDA-MB-231 breast 36.4% | SF-268 CNS 54.1% | SF-295 CNS 11.6% | UACC-257 melanoma 49.8%

Fc1ccc(NC(c2ccc(F)cc2)C2CCN(CCCCc3ccccc3)CC2)cc1 (stereo not given)
active: NCI-H460 lung 1.45% | COLO 205 colon -56.5% | K-562 leukemia -29.1% | MDA-MB-231 breast 6.83%
inactive: NCI-H23 lung 43.7% | NCI-H226 lung 74.4% | NCI-H322M lung 60.9% | HOP-62 NSCLC 71.4% | HOP-92 NSCLC 29.1% | NCI-H522 lung 53.6% | A549/ATCC NSCLC 52.3% | 786-0 renal 35.8% | DU-145 prostate 19.3% | MALME-3M melanoma 32.6% | RXF 393 renal 10.9% | SF-268 CNS 44.2% | SF-295 CNS 34.6% | SF-539 CNS 40.5% | UACC-257 melanoma 60.7% | M14 melanoma 24.7%

CCN1CCN(CC(=O)Nc2nc3ccc(NCc4ccc(C)cc4)cc3s2)CC1
inactive: NCI-H23 lung 72.6% | NCI-H226 lung 72% | NCI-H322M lung 87.6% | HOP-62 NSCLC 78.5% | NCI-H460 lung 44.5% | HOP-92 NSCLC 39% | NCI-H522 lung 93.7% | A549/ATCC NSCLC 73.4% | 786-0 renal 68% | COLO 205 colon 16.3% | DU-145 prostate 84.3% | MDA-MB-231 breast 59.1% | RXF 393 renal 56.1% | SF-268 CNS 73.5% | SF-295 CNS 88.2% | SF-539 CNS 22.2% | UACC-257 melanoma 34%
active: K-562 leukemia -0.543% | MALME-3M melanoma -41.5% | M14 melanoma -44%

COc1cc(/C=C2\C(=O)N(CCCCn3c4ccccc4c(=O)c4ccccc43)c3ccccc32)cc(OC)c1O
inactive: NCI-H23 lung 71.6% | NCI-H226 lung 91.5% | NCI-H322M lung 86% | HOP-62 NSCLC 102% | NCI-H460 lung 60% | HOP-92 NSCLC 65.7% | NCI-H522 lung 27.4% | A549/ATCC NSCLC 95.4% | 786-0 renal 88.3% | COLO 205 colon 107% | DU-145 prostate 60.4% | K-562 leukemia 15.6% | MALME-3M melanoma 66.3% | MDA-MB-231 breast 70% | RXF 393 renal 70.5% | SF-268 CNS 60.1% | SF-295 CNS 84% | SF-539 CNS 64.3% | UACC-257 melanoma 81.7% | M14 melanoma 52.3%

Cc1ccc(S(=O)(=O)OC[C@@]2(C)CC[C@]3(C)CC[C@]4(C)C(=CC[C@@H]5[C@@]6(C)CCCNC(C)(C)[C@@H]6CC[C@]54C)[C@@H]3C2)cc1
inactive: NCI-H226 lung 19.7% | SF-295 CNS 85.6%
active: NCI-H23 lung -64.5% | NCI-H322M lung -87.4% | HOP-62 NSCLC -82.8% | NCI-H460 lung -74.6% | HOP-92 NSCLC -71.2% | NCI-H522 lung -81.5% | A549/ATCC NSCLC -75.9% | 786-0 renal -79% | COLO 205 colon -82.6% | DU-145 prostate -90.7% | K-562 leukemia -39.5% | MALME-3M melanoma -75.8% | MDA-MB-231 breast -85.7% | RXF 393 renal -85.9% | SF-268 CNS -55.2% | SF-539 CNS -93.2% | UACC-257 melanoma -58.7% | M14 melanoma -68.5%

From PubChem BioAssay (NCI)
